Test results published in PubChem BioAssay.
Results with a measured potency or affinity are listed apart. Results filed as inconclusive are left out.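 Rule for the calls: active = falling signal with fitted half-maximal potency no higher than twice the top valid tested dose; inconclusive = poor fit quality, or flat fit spanning -70% to -30%; inactive = potency over limit, rising signal, or flat fit inside 30%.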

Experiment: Cryptococcus neoformans growth inhibition, dose response, Alamar Blue, cherry-picks (AID 686998)
Details: 24 h; series mostly up to 35 µM; activity change, negative = inhibition: at the top concentration

Activity change, negative = inhibition, inactive:
COCCNC(=O)C[C@H]1CC[C@@H]2[C@H](COC[C@H](O)CN2S(=O)(=O)c2ccccc2C)O1 -28.8%, COc1ccccc1NC(=O)N[C@H]1CC[C@@H](CCn2cc(-c3ccccc3OC)nn2)O[C@@H]1CO 10.3%, CC(C)NC(=O)Nc1ccc2c(c1)C(=O)N([C@H](C)CO)C[C@@H](C)[C@H](CN(C)C(=O)Nc1ccccc1)OCCCC[C@@H](C)O2 23.6%, CCCNC(=O)N1C[C@@H](O)COC[C@H]2O[C@H](CC(=O)N3CCN(C)CC3)CC[C@@H]21 -33.2%, CCS(=O)(=O)NCC[C@@H]1CC[C@@H](NS(=O)(=O)c2cccc(F)c2)[C@@H](CO)O1 5.17%, CO[C@@H]1CN(C)C(=O)c2ccc(NC(=O)C3CC3)cc2OC[C@H](C)N(Cc2ccc(F)cc2)C[C@H]1C 17.6%, CC=Cc1ccc2n(c1=O)C[C@@H]1[C@@H](CO)[C@H](C(=O)N3CCCCC3)N(Cc3ccccc3)[C@H]21 (mixture of isomers) -1.35%, CCC(=O)N(C)C[C@H]1Oc2cc(C#CC(C)(C)O)ccc2S(=O)(=O)N([C@H](C)CO)C[C@@H]1C -9.23%, C[C@@H]1CN([C@H](C)CO)C(=O)c2cc(NS(=O)(=O)c3ccccc3)ccc2O[C@H]1CN(C)C(=O)NC1CCCCC1 -5.63% [at 30 µM], CCC(=O)N[C@H]1C=C[C@@H](CC(=O)OC)O[C@@H]1CO -32.8%, C[C@@H]1CN([C@@H](C)CO)C(=O)CCCn2nncc2CO[C@H]1CN(C)Cc1cccc(C(F)(F)F)c1 5.64%, C[C@H](CO)N1C[C@H](C)[C@H](CN(C)C(=O)Nc2cccc3ccccc23)Oc2ccc(NC(=O)Nc3ccccc3)cc2C1=O 22.7%, O=C(C[C@@H]1C=C[C@@H](NC(=O)C2CCC2)[C@H](CO)O1)NC1CCC1 16.2%, CO[C@H]1CN(C)C(=O)c2cc(NC(=O)C3CCOCC3)ccc2OC[C@@H](C)NC[C@H]1C 28.1% [at 30 µM], CC(C)NC(=O)NCC[C@@H]1CC[C@@H](NC(=O)CN(C)C)[C@@H](CO)O1 41.5%, C[C@@H]1CCCCO[C@@H](CN(C)Cc2ccc3c(c2)OCO3)[C@@H](C)CN([C@H](C)CO)C(=O)c2cc(NS(=O)(=O)c3ccc(F)cc3)ccc2O1 15.5%, Cc1ccc(C)c(NC(=O)C2CCCN2C(=O)NC2CCCCC2)c1 (stereo not given) -34.6%, CCCNC(=O)N(C)C[C@@H]1Oc2ncc(C#CC3CCCCC3)cc2C(=O)N([C@H](C)CO)C[C@@H]1C 10.5%, O=C(C[C@H]1CC[C@H](NC(=O)Nc2ccc(C(F)(F)F)cc2)[C@H](CO)O1)NCc1cccc(F)c1 -20.4%, CCc1ccc(NC(=O)C2NC(=O)CC2c2ccccc2)cc1 (stereo not given) -31.9% [at 56 µM], CNC(=O)C[C@@H]1CC[C@H]2[C@@H](COC[C@H](O)CN2C(=O)Nc2ccc3c(c2)OCO3)O1 -7.54%, O=C(N[C@H]1CC[C@@H](CCn2cc(-c3ccccc3)nn2)O[C@@H]1CO)c1cnccn1 36.5%, CC(=O)N1[C@@H](CO)[C@H](c2ccc(-c3ccccc3)cc2)[C@@H]1CNC(=O)C1CC1 8.25%, O=C(CSc1ncnc2c1cnn2-c1ccc(F)cc1)NC1CCCC1 -26.4%, O=C(Nc1ccc(F)cc1)N1C[C@@H]2[C@H](c3ccccc31)[C@H](CO)N2Cc1cocn1 -32.6%, CC(=O)NC[C@@H]1[C@@H](c2ccc(C3=CCCC3)cc2)[C@@H](CO)N1C(=O)NC(C)C 19.1%, C[C@H](CO)N1C[C@H](C)[C@@H](CN(C)C(=O)c2cccc(F)c2)Oc2cc(-c3cncnc3)ccc2S1(=O)=O -11.4%, CCCNC(=O)N(C)C[C@@H]1Oc2ncc(C#CCc3ccccc3)cc2C(=O)N([C@@H](C)CO)C[C@@H]1C 3.35%, CCC(=O)N1[C@H](CO)[C@H](c2ccccc2)[C@H]1CN(CC)C(=O)c1cccc(F)c1 -24.3%, CNC(=O)C[C@H]1CC[C@H]2[C@H](COc3ccc(NC(=O)c4cc(C)on4)cc3C(=O)N2C)O1 -23.3%, C[C@@H]1CN([C@H](C)CO)C(=O)c2cc(NC(=O)Nc3cccc4ccccc34)ccc2O[C@@H](C)CCCCO[C@@H]1CN(C)Cc1ccc2c(c1)OCO2 12.8%, Cc1nnc(NC(=O)CSc2ncnc3c2cnn3-c2ccccc2C)s1 36.4%, O=C(NC[C@H]1[C@@H](c2ccccc2)[C@@H](CO)N1C(=O)C1CCC1)NC1CCCC1 9.02%, O=C(NCC[C@H]1CC[C@@H](NS(=O)(=O)c2ccc(F)cc2)[C@H](CO)O1)c1ccc2c(c1)OCO2 -0.991%, CO[C@@H]1CN(C)C(=O)c2ccc(NC(=O)NC(C)C)cc2OC[C@H](C)NC[C@@H]1C 0.159%, COc1ccc(NC(=O)N(C)C[C@@H]2OCCCC[C@H](C)Oc3ccc(NC(=O)Nc4ccc5c(c4)OCO5)cc3C(=O)N([C@H](C)CO)C[C@@H]2C)cc1 45.9%, COc1ccc(-c2cnc3c(c2)C(=O)N([C@H](C)CO)C[C@H](C)[C@H](CN(C)Cc2ccc(F)cc2)O3)cc1 24.9%, Cc1cc(C(=O)NC(=S)Nc2ccccc2N2CCCC2)ccc1[N+](=O)[O-] -12.9%, COc1ccccc1CNC(=O)COc1ccc2c(c1)CCC2 -41.1%, CCC(=O)N1C[C@H](O)COC[C@@H]2O[C@@H](CC(=O)NCc3ccccc3Cl)CC[C@H]21 -29.3%
